Test results taken from the supplement of paper PMC3484114.
± gives the standard deviation.

tested on: OVCAR-3-derived ovarian cancer stem-like cells (spheroids); experiment: cell growth relative to untreated control; higher = more growth (less inhibition); settings: 2.29 µM; 96 h
Method in brief: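 Viability of stem-like cells from OVCAR-3 spheroids was assessed with TOX8 resazurin fluorescence at ex 560/em 590 nm. The cells had been trypsin-dissociated, seeded at 50,000 cells/mL in stem cell medium in ultra-low attachment 96-well plates and preincubated 24 h, then treated with compounds at 2.29 uM for 96 h at 37°C, 5% CO2, in 4 replicate wells, with fluorescence read after 4 h. Results were converted to percent growth against untreated wells after blank subtraction and Grubbs outlier removal.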

Compound | cell growth [%]
COc1ccc2c(c1[N+](=O)[O-])CC[C@@H]1[C@@H]2CC[C@]2(C)C(=O)CC[C@@H]12 | 152 ± 33
CC1=C\C(O)CC(=O)Cc2nc(co2)C(=O)N2CCC=C2C(=O)OC(C(C)C)C(C)/C=C/C(=O)NC/C=C\1.CCC1NC(=O)C(NC(=O)c2ncccc2O)C(C)OC(=O)C(c2ccccc2)NC(=O)C2CC(=O)CCN2C(=O)C(Cc2ccc(N(C)C)cc2)N(C)C(=O)C2CCCN2C1=O (centres undefined) | 80.8 ± 20
COc1cc2cc(c1Cl)N(C)C(=O)C[C@H](OC(=O)[C@H](C)N(C)C(C)=O)[C@]1(C)O[C@H]1[C@H](C)[C@@H]1C[C@@](O)(NC(=O)O1)[C@H](OC)/C=C/C=C(\C)C2 | 22.5 ± 4.8
Nc1ncnc2c1ncn2[C@@H]1O[C@H](CO)C[C@H]1O | 89.8 ± 18
C=C(C)[C@@H]1CC[C@]2(C(=O)O)CC[C@]3(C)[C@H](CC[C@@H]4[C@@]5(C)CC[C@H](O)C(C)(C)[C@@H]5CC[C@]43C)[C@@H]12 | 76 ± 22
CCN1/C(=C\C(C)=C\c2sc3ccccc3[n+]2CC)Sc2ccccc21 | 31.4 ± 6.9
Cc1cc(N(C)C)ccc1N=Nc1ccc2ncccc2c1 | 83.2 ± 6.3
C=C(NC(=O)C(=C)NC(=O)c1csc(C2=N[C@@H]3c4csc(n4)C4NC(=O)c5csc(n5)C([C@](C)(O)[C@@H](C)O)NC(=O)[C@H]5CSC(=N5)/C(=C/C)NC(=O)C(C(C)O)NC(=O)c5csc(n5)C3(CC2)NC(=O)[C@H](C)NC(=O)C(=C)NC(=O)C(=C)NC(=O)C(C(C)C)N[C@@H]2C=Cc3c([C@@H](C)O)cc(nc3[C@H]2O)C(=O)OC4C)n1)C(N)=O (some centres undefined) | 56.7 ± 21
O=C(Nc1ccc(Sc2ccc(N=Nc3c(O)c(S(=O)(=O)O)cc4cc(S(=O)(=O)O)ccc34)cc2)cc1)c1ccc(N=Nc2c(O)ccc3c(S(=O)(=O)O)cc(S(=O)(=O)O)cc23)cc1 | 95.9 ± 9.6
C(=C/c1nc2ccccc2o1)/c1ccc2c(c1)OCO2 | 94 ± 16
O=NN(CCCl)C(=O)NCc1ccc[n+]([O-])c1 | 76.9 ± 13
O=C1C(C(O)(C(F)(F)F)C(F)(F)F)CCC1C(O)(C(F)(F)F)C(F)(F)F (centres undefined) | 104 ± 18
CC(C)c1ccc(O)c(=O)cc1 | 66.5 ± 20
O=C1C=C(Nc2ccccc2C(=O)CC(=O)C(=O)Nc2ccc(Cl)c(Cl)c2)c2ccccc2C1=O | 79.6 ± 13
COc1cc(-c2cc(=O)c3c(OC)c(OC)c(OC)c(OC)c3o2)cc(OC)c1OC | 79 ± 21
COC(=O)c1c[nH]c2c1-c1cc(C(=O)OCc3ccccc3)n(S(=O)(=O)c3ccc(C)cc3)c1C(=O)C2=O | 20.9 ± 3.5
CN(C)c1ccc(/C=N/N=C2\C(=O)Nc3c(Cl)cc(Cl)cc32)cc1 | 106 ± 28
O=c1ncccn1C1OC(CO)C(O)C1F (centres undefined) | 113 ± 22
C[n+]1c(-c2ccc(/C=C/C=N/NC(=O)c3ccc(C(=O)N/N=C/C=C/c4ccc(-c5cn6ccccc6[n+]5C)cc4)cc3)cc2)cn2ccccc21 | 138 ± 18
CC(C)CCCCCCCCCCCCC(=O)NCC(=O)N[C@@H]1[C@@H](O)[C@H](O)[C@@H](Nc2ncnc3nc[nH]c23)O[C@H]1[C@@H](O)CO | 13.2 ± 4.3

Compound | cell growth [%]
COC(=O)C1CCC(=O)N1C(c1ccc(OC)cc1)c1cc(OC)c(OC)c(OC)c1 (centres undefined) | 18.5 ± 9.1
S=C1Nc2cnc3ccccc3c2SC1c1ccccc1 (centres undefined) | 9.8 ± 3.9
CO[C@@H]1C[C@](C)(O)Cc2cc3c(c(O)c21)C(=O)c1c(O)cc2c(c1C3=O)O[C@@H]1O[C@@]2(C)[C@H](O)[C@@H](N(C)C)[C@@H]1O | 37.7 ± 42
O=C1C(Br)=C(Br)C(=O)c2ccccc21 | 3.3 ± 4
CC[C@@]1(O)C(=O)OCc2c1cc1n(c2=O)Cc2cc3c(N)cccc3nc2-1 | 46.5 ± 11
Nc1ccccc1C(=O)NC(=O)Nc1ccc(Oc2ncc(Br)cn2)c(Cl)c1 | 61.6 ± 21
Cc1cc2cc3cc(C)c(N)cc3nc2cc1N | 40.2 ± 5.5
Cc1cc(O)c(/C=N/C(N)=S)c(=O)o1 | 92.5 ± 14
CN(C)c1ccc(/C=C2\CCc3ccccc3C2=O)cc1Br | 91.4 ± 12
Nc1ccn([C@@H]2C=C(CO)[C@@H](O)[C@H]2O)c(=O)n1 | 44.8 ± 5.1
COc1c(O[C@@H]2O[C@H](CO)[C@@H](O)[C@H](O)[C@H]2O)cc2c(c1OC)-c1ccc(OC)c(=O)cc1[C@@H](NC(C)=O)CC2 | 119 ± 20
CN(C)c1ccc(/C=C2/C=Cc3ccccc32)cc1 | 101 ± 8.1
C/C(=N\NC(=S)N1CCC1)c1ccccn1 | 20.6 ± 4
CCN(CC)C(=S)S | 61.6 ± 19
O=C1c2ccccc2C(=O)c2c(O)c(NCCNCCO)cc(O)c21 | 82.8 ± 24
Cc1c(C(=O)C/C(=N\O)C(=O)Nc2cc(Cl)c(Cl)cc2Cl)[n+](=O)c2ccccc2n1[O-] | 68.5 ± 17
Fc1cccc(Cl)c1C1SCc2nc3ccccc3n21 (centres undefined) | 22.8 ± 9.7
COc1ccc2c(c1)CCc1c-2n[nH]c1-c1[nH]nc2c1CCc1cc(OC)ccc1-2 | 87.5 ± 18
COc1ccc2cc(CN3CCC(C4CCN(Cc5ccc6cc(OC)ccc6c5)CC4)CC3)ccc2c1 | 110 ± 24
